This is an account of results in PubChem BioAssay (NCATS).

Inconclusive results are not listed. Active and inactive are the calls of the source. The call rests on the fitted dose curve; in most records, active means well fitted inhibition curve with a large enough effect; inconclusive means small, poorly fitted or top-dose-only effect; inactive means no such curve, though single readings can be large or run the other way.
Potency means the concentration at half of the fitted maximal effect.

A short description of the first assay: qHTS Screen of the MIPE 4.0 Collection Against Ewings Sarcoma (EW8) (AID 1259255). Further: nearly all actives have a fitted effect of over 35% in size.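 On viability: 100% = DMSO-treated cells and 0% = medium-only wells without cells.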 Conditions: EW8 Ewing sarcoma viability, CellTiter-Glo, 48 h; series mostly up to 45.8 µM; viability: at the top concentration. In short, it runs like this:
(§1)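 Measured: ATP luminescence (CellTiter-Glo) 10 min after reagent addition, following 48 h drug treatment. Relative luciferase units converted to percent activity, with no-cell wells as full and DMSO wells as zero inhibition.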
As a reminder, the viability is a read-out of living cells in per cent, often relative to untreated cells. Consider `CCc1ccc(C=C2SC(=S)NC2=O)cc1`, for which the “viability” value is 103% (inactive).
Consider `O=C1C(Cl)=C(NCCN2CCOCC2)C(=O)c2ncccc21`, for which the Potency is 3.72 µM (active).
As to `NC1CCC(Nc2nc(Nc3ccc(C(=O)N4CCCCC4)cc3)c3ncn(-c4cccc(F)c4)c3n2)CC1` (stereo not given), the “viability” value is 113% (inactive).
Still for that read-out and setting: in the case of `CCCCCN(C)CCC(O)(P(=O)(O)O)P(=O)(O)O` it was 127% (inactive).
Same read-out and setting: in the case of `C[C@H](NC(=O)C(=O)Nc1ccccc1C(C)(C)C)C(=O)N[C@@H](CC(=O)O)C(=O)COc1c(F)c(F)cc(F)c1F` it was 103% (inactive).
With `COc1ccc(-c2coc3cc(O)cc(O)c3c2=O)cc1`, the “viability” value is 88.5% (inactive).
Take `O=c1c(-c2ccc(O)cc2)coc2cc(O[C@@H]3O[C@H](CO)[C@H](O)[C@H](O)[C@H]3O)ccc12`: the “viability” value is 104% (inactive).
Take `C[C@@H]1CCN(C(=O)CC#N)C[C@H]1N(C)c1ncnc2[nH]ccc12`: the “viability” value was 120% (inactive).
Still for that read-out and setting: next, `O=C(CCc1ccc(O)cc1)c1c(O)cc(O)cc1O[C@@H]1O[C@H](CO)[C@H](O)[C@H](O)[C@H]1O`: 98.9% (inactive); `CCn1cc(C(=O)O)c(=O)c2ccc(C)nc21`: 112% (inactive).
Same read-out and setting: in the case of `CCOC1OC(=O)C[C@H]1NC(=O)[C@@H]1CCCN1C(=O)[C@@H](NC(=O)c1ccc(N)c(Cl)c1)C(C)(C)C` (stereo not given in full) it was 110% (inactive).
`CO[C@H]1C(=O)[C@]2(C)[C@@H](OC)C[C@H]3OC[C@@]3(OC(C)=O)[C@H]2[C@H](OC(=O)c2ccccc2)[C@]2(O)C[C@H](OC(=O)[C@H](O)[C@@H](NC(=O)OC(C)(C)C)c3ccccc3)C(C)=C1C2(C)C`: the “viability” value was 5.22% (inactive).
On to `CC=CC[C@@H](C)C(=O)[C@H]1C(=O)N[C@@H](C(C)C)C(=O)N(C)CC(=O)N(C)[C@@H](CC(C)C)C(=O)N[C@@H](C(C)C)C(=O)N(C)[C@@H](CC(C)C)C(=O)N[C@@H](C)C(=O)N[C@H](C)C(=O)N(C)[C@@H](CC(C)C)C(=O)N(C)[C@@H](CC(C)C)C(=O)N(C)[C@@H](C(C)C)C(=O)N1C`, for which the “viability” value was 102% (inactive).
In the case of `CC(=Cc1ccccc1)C=C1SC(=S)N(CC(=O)O)C1=O`, the “viability” value is 122% (inactive).
The same measure, in the same setting: next, `CC(C)(C)COc1ccc(-n2cc(C(=O)O)cn2)cc1C#N`: 96% (inactive); `CCC(CC)[C@H](NC(C)=O)[C@@H]1[C@H](O)[C@@H](C(=O)O)C[C@@H]1N=C(N)N`: 114% (inactive).
For the compound `O=C1C[C@@H](c2ccc(O)cc2)Oc2cc(O)cc(O)c21`, the Potency was 13.2 µM (active).
Same read-out and setting: in the case of `CC(=O)Nc1ccc([C@H](C)C(=O)Nc2ncc(C(C)C)s2)cc1` it was 5.9 µM (active); in that of `NS(=O)(=O)c1cccc2c1C(=O)c1cccc(O)c1C2=O`, 11.8 µM (active); in that of `Nc1nc(F)nc2c1ncn2[C@@H]1O[C@H](COP(=O)(O)O)[C@@H](O)[C@H]1O`, 14.8 µM (active).
In the case of `Cc1ccc(C(=O)Nc2cccc(C(F)(F)F)c2)cc1Nc1nc(-c2cccnc2)nc2c1cnn2C`, the Potency is 13.2 µM (active).
Same read-out and setting: in the case of `Oc1ccc(C2=Cc3ccc(O)cc3OC2)cc1` it was 6.62 µM (active).
As for `COc1ccc(C2Sc3ccccc3N(CCN(C)C)C(=O)C2OC(C)=O)cc1` (stereo not given), the “viability” value is 120% (inactive).
As to `Cc1nc(N)sc1-c1ccnc(Nc2ccc(N3CCOCC3)cc2)n1`, the Potency is 0.833 µM (active).
Turning to `Clc1ccc(C(c2ccc(Cl)cc2)n2cc[n+](CC(OCc3ccc(Cl)cc3Cl)c3ccc(Cl)cc3Cl)c2)cc1` (stereo not given), the Potency was 23.5 µM (active).
Regarding `C[N+]1(C)[C@@H]2CC(OC(=O)[C@H](CO)c3ccccc3)C[C@H]1[C@H]1O[C@@H]12` (stereo not given in full), the “viability” value was 113% (inactive).
On to `CC(=O)N(C)C1(c2ccccc2)CCN(CCC[C@]2(c3ccc(Cl)c(Cl)c3)CCCN(C(=O)c3ccccc3)C2)CC1`, for which the Potency is 23.5 µM (active).
The same measure, in the same setting: next, `CO[C@H]1C=CC=C(C)C(=O)NC2=CC(=O)C(NCCN(C)C)=C(C[C@@H](C)C[C@H](OC)[C@@H](O)[C@@H](C)C=C(C)[C@@H]1OC(N)=O)C2=O`: 0.235 µM (active).
The same measure, in the same setting: in the case of `COc1cc2nc(-c3ccc(N4CCN(C)CC4)cc3)nc(NCCN3CCOCC3)c2cc1OC` it was 0.0332 µM (active).

A short description of a further assay: qHTS Screen of the MIPE 4.0 Collection Against Ewings Sarcoma (TC32) (AID 1259256). Further: nearly all actives have a fitted effect of over 45% in size.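 On viability (percent of control): 100% = DMSO-treated cells and 0% = medium-only wells without cells.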 As to conditions: TC32 Ewing sarcoma viability, CellTiter-Glo, 48 h; series mostly up to 45.8 µM; viability (percent of control): at the top concentration. In a few lines:
as §1
(In general: qHTS replaces the single test concentration by a dilution series.)
Take `CCc1ccc(C=C2SC(=S)NC2=O)cc1`: the “viability (percent of control)” value was 118% (inactive).
As to `O=C1C(Cl)=C(NCCN2CCOCC2)C(=O)c2ncccc21`, the Potency was 2.64 µM (active).
In the case of `NC1CCC(Nc2nc(Nc3ccc(C(=O)N4CCCCC4)cc3)c3ncn(-c4cccc(F)c4)c3n2)CC1` (stereo not given), the “viability (percent of control)” value was 120% (inactive).
Still for that read-out and setting: next, `CCCCCN(C)CCC(O)(P(=O)(O)O)P(=O)(O)O`: 134% (inactive).
The same measure, in the same setting: in the case of `C[C@H](NC(=O)C(=O)Nc1ccccc1C(C)(C)C)C(=O)N[C@@H](CC(=O)O)C(=O)COc1c(F)c(F)cc(F)c1F` it was 125% (inactive); in that of `COc1ccc(-c2coc3cc(O)cc(O)c3c2=O)cc1`, 117% (inactive); in that of `O=c1c(-c2ccc(O)cc2)coc2cc(O[C@@H]3O[C@H](CO)[C@H](O)[C@H](O)[C@H]3O)ccc12`, 102% (inactive).
The same measure, in the same setting: in the case of `CO[C@H]1C=CO[C@@]2(C)Oc3c(C)c(O)c4c(O)c(c5c(c4c3C2=O)NC2(CCN(CC(C)C)CC2)N=5)=NC(=O)C(C)=CC=C[C@H](C)[C@H](O)[C@@H](C)[C@@H](O)[C@@H](C)[C@H](OC(C)=O)[C@H]1C` it was 104% (inactive).
On to `Cn1cc(C=C2C(=O)Nc3cccnc32)c2ccccc21`, for which the “viability (percent of control)” value is 97.5% (inactive).
Same read-out and setting: next, `C[C@@H]1CCN(C(=O)CC#N)C[C@H]1N(C)c1ncnc2[nH]ccc12`: 121% (inactive); `O=C(CCc1ccc(O)cc1)c1c(O)cc(O)cc1O[C@@H]1O[C@H](CO)[C@H](O)[C@H](O)[C@H]1O`: 121% (inactive).
Still for that read-out and setting: next, `CCn1cc(C(=O)O)c(=O)c2ccc(C)nc21`: 120% (inactive); `CCOC1OC(=O)C[C@H]1NC(=O)[C@@H]1CCCN1C(=O)[C@@H](NC(=O)c1ccc(N)c(Cl)c1)C(C)(C)C` (stereo not given in full): 113% (inactive).
Still for that read-out and setting: next, `CO[C@H]1C(=O)[C@]2(C)[C@@H](OC)C[C@H]3OC[C@@]3(OC(C)=O)[C@H]2[C@H](OC(=O)c2ccccc2)[C@]2(O)C[C@H](OC(=O)[C@H](O)[C@@H](NC(=O)OC(C)(C)C)c3ccccc3)C(C)=C1C2(C)C`: 103% (inactive).
In the case of `CC=CC[C@@H](C)C(=O)[C@H]1C(=O)N[C@@H](C(C)C)C(=O)N(C)CC(=O)N(C)[C@@H](CC(C)C)C(=O)N[C@@H](C(C)C)C(=O)N(C)[C@@H](CC(C)C)C(=O)N[C@@H](C)C(=O)N[C@H](C)C(=O)N(C)[C@@H](CC(C)C)C(=O)N(C)[C@@H](CC(C)C)C(=O)N(C)[C@@H](C(C)C)C(=O)N1C`, the Potency is 18.7 µM (active).
Consider `CC(=Cc1ccccc1)C=C1SC(=S)N(CC(=O)O)C1=O`, for which the “viability (percent of control)” value is 126% (inactive).
On the same count and under the same terms, in the case of `CC(C)(C)COc1ccc(-n2cc(C(=O)O)cn2)cc1C#N` it was 120% (inactive); in that of `CCC(CC)[C@H](NC(C)=O)[C@@H]1[C@H](O)[C@@H](C(=O)O)C[C@@H]1N=C(N)N`, 125% (inactive).
The same measure, in the same setting: next, `O=C1C[C@@H](c2ccc(O)cc2)Oc2cc(O)cc(O)c21`: 118% (inactive); `C[C@]12CC[C@@H]3c4ccc(O)cc4C[C@@H](CCCCCCCCCS(=O)CCCC(F)(F)C(F)(F)F)[C@H]3[C@H]1CC[C@H]2O` (stereo not given in full): 131% (inactive).
With `CC(=O)Nc1ccc([C@H](C)C(=O)Nc2ncc(C(C)C)s2)cc1`, the Potency was 4.18 µM (active).
Regarding `NS(=O)(=O)c1cccc2c1C(=O)c1cccc(O)c1C2=O`, the Potency was 1.87 µM (active).
Same read-out and setting: in the case of `Nc1nc(F)nc2c1ncn2[C@@H]1O[C@H](COP(=O)(O)O)[C@@H](O)[C@H]1O` it was 16.6 µM (active).
Still for that read-out and setting: in the case of `Cc1ccc(C(=O)Nc2cccc(C(F)(F)F)c2)cc1Nc1nc(-c2cccnc2)nc2c1cnn2C` it was 13.2 µM (active); in that of `Oc1ccc(C2=Cc3ccc(O)cc3OC2)cc1`, 2.64 µM (active).
Regarding `COC1CCC(N(C(=O)C2CCC(C)CC2)c2cc(C3=CCCCC3)sc2C(=O)O)CC1` (stereo not given), the “viability (percent of control)” value was 104% (inactive).
Same read-out and setting: next, `COc1ccc(C2Sc3ccccc3N(CCN(C)C)C(=O)C2OC(C)=O)cc1` (stereo not given): 118% (inactive).
`Cc1nc(N)sc1-c1ccnc(Nc2ccc(N3CCOCC3)cc2)n1`: the Potency is 16.6 µM (active).
Still for that read-out and setting: in the case of `Clc1ccc(C(c2ccc(Cl)cc2)n2cc[n+](CC(OCc3ccc(Cl)cc3Cl)c3ccc(Cl)cc3Cl)c2)cc1` (stereo not given) it was 20.9 µM (active).
For `COc1cc(O)c2c(c1)C(=O)c1cc(C)cc(O)c1C2=O`, the “viability (percent of control)” value was 118% [at 23.2 µM] (inactive).
Turning to `Cc1cc(OCCCc2c(C(=O)O)n(Cc3cccnc3)c3c(-c4c(COc5ccc(N6CCN([S+](C)(=O)[O-])CC6)cc5)nn(C)c4C)cccc23)cc(C)c1Cl`, the Potency was 23.5 µM (active).
In the case of `C[N+]1(C)[C@@H]2CC(OC(=O)[C@H](CO)c3ccccc3)C[C@H]1[C@H]1O[C@@H]12` (stereo not given in full), the “viability (percent of control)” value was 114% (inactive).
Consider `COc1ccc(Cc2nccc3cc(OC)c(OC)cc23)cc1OC`, for which the Potency was 23.5 µM (active).
In the case of `CC(=O)N(C)C1(c2ccccc2)CCN(CCC[C@]2(c3ccc(Cl)c(Cl)c3)CCCN(C(=O)c3ccccc3)C2)CC1`, the Potency was 26.4 µM (active).
The same measure, in the same setting: next, `CO[C@H]1C=CC=C(C)C(=O)NC2=CC(=O)C(NCCN(C)C)=C(C[C@@H](C)C[C@H](OC)[C@@H](O)[C@@H](C)C=C(C)[C@@H]1OC(N)=O)C2=O`: 0.0469 µM (active).
With `COc1cc2nc(-c3ccc(N4CCN(C)CC4)cc3)nc(NCCN3CCOCC3)c2cc1OC`, the Potency was 0.0418 µM (active).
